12-hLO inh: inhibitors of human 12-lipoxygenase (ALOX12); P18054; purified 12-hLO, xylenol orange hydroperoxide absorbance; Potency, µM (doses to about 57.1 µM), for the others: at the top dose activity change, negative = inhibition, actives largely listed as inhibitors; 150,000 tested, 0.12% active; AID 1452; also: potency is read from the fitted curve at half-maximal effect; nearly all actives have a fitted effect of over 55% in size
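Hydroperoxide formation by human 12-lipoxygenase from 40 uM arachidonic acid was followed colorimetrically via ferric-xylenol orange complex, using the 573/405 nm absorbance ratio. Enzyme concentration was 150 nM, with 30 min reaction at room temperature.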
HPGD inh: blocks human HPGD enzyme activity; P15428; purified HPGD, NADH fluorescence kinetic, PGE2 substrate; Potency, µM, inactives show at the top dose activity change, negative = inhibition, actives largely listed as inhibitors; 150,000 tested, 4.3% active; AID 894; active = well fitted inhibition curve with a large enough effect, not every such curve was filed as active; inconclusive = small, poorly fitted or top-dose-only effect, or another doubt; inactive = no such curve, though single readings can be large or run the other way; also: potency is read from the fitted curve at half-maximal effect
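NADH formation kinetics: reaction with 30 uM PGE2 and 1 mM NAD+ (final), 20 nM enzyme, Tris-HCl pH 8 with Tween 20, after 15 min compound preincubation at room temperature. Fluorescence change, last versus first of five reads.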
aGal spleen mod: inhibits or activates alpha-galactosidase in human spleen homogenate. P06280. human spleen homogenate, 4MU-alpha-Gal fluorescence, 40 min. Potency, µM (titrated, usually from 80 µM), without a hit: at the top dose activity change, negative = inhibition, most hits filed as inhibitors. 240,000 tested, 0.008% active;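 also: potency is read from the fitted curve at half-maximal effect; 0% = enzyme with vehicle and -100% = no enzyme basal signal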
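Human spleen homogenate (1 ug) as enzyme source, 4-methylumbelliferyl-alpha-D-galactopyranoside 1 mM final, citrate/phosphate pH 5.0 with 0.01% Tween-20. Compounds 40 min at 37C, NaOH/glycine stop; fluorescence Ex 365/Em 440, Hill-fit AC50.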
PNC inhibitor: perinucleolar compartment assembly inhibition | PC3M PTB-GFP, PNC prevalence imaging, 16 h; stronger effect = lower value | activity change (PNC), negative = inhibition, % at 10 µM | 140,000 tested, 3.1% active | AID 2417;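 active = readout at or below -70, meaning at least 70% loss of cells showing the perinucleolar compartment, a nuclear body marking cancer cells; inconclusive = readout between -30 and a set limit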;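 also: plate controls were DMSO wells for no effect and camptothecin positive control wells for full effect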
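Read-out is percentage of cells bearing a perinucleolar compartment, from automated 20x imaging of fixed, Hoechst-stained PC3M PTB-GFP cells. Cells were seeded 4 h, then exposed 16 h to compound (23 nl of library stock) in duplicate plates.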
GLA inh pH 4.5: inhibitors of human alpha-galactosidase A at pH 4.5; P06280; purified enzyme, 4-MU-alpha-Gal fluorescence, pH 4.5; activity change, negative = inhibition, % at 105 µM; 230,000 tested, under 10 active;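 also: 0% = full activity with enzyme and -100% = basal without enzyme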
ALDH1A1 inh: inhibitors of human aldehyde dehydrogenase 1A1; Purified ALDH1A1, NADH fluorescence, propionaldehyde substrate; 220,000 tested, 7.3% active; Potency, µM (highest dose often 75.3 µM), for the others: top-dose activity, negative = inhibition, hits mostly inhibitors; AID 1030; active = well fitted inhibition curve with a large enough effect, not every such curve was filed as active; inconclusive = small, poorly fitted or top-dose-only effect, or another doubt; inactive = no such curve, though single readings can be large or run the other way;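 also: potency is read from the fitted curve at half-maximal effect; plate controls were no enzyme wells and a reference inhibitor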
Target sequence (P00352 whole entry, looked up): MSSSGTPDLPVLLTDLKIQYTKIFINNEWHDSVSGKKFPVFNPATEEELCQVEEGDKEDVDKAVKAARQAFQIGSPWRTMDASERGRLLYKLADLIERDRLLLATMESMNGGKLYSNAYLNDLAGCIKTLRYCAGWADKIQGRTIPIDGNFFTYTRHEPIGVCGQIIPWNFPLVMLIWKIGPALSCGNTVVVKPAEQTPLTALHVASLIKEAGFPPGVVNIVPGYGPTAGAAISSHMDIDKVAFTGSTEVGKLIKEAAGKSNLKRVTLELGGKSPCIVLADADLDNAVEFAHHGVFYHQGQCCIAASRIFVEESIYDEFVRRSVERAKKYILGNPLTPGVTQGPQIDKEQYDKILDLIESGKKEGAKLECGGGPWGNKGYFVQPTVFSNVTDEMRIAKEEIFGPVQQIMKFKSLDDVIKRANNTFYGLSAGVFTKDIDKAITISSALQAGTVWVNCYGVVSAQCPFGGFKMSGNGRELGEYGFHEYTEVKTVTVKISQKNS
The depositor's hits bear a star; ? = inconclusive; · = no result shown; [ ] = another dose, or the depositor's remark. Rows were chosen to be rich in hits. Some 10% of all compounds tested hit in one or more screens of this group. Unless noted, calls follow the shape of the dose curve; as a rule, active = well fitted curve in the direction sought with a large enough effect; inconclusive = small, poorly fitted or top-dose-only effect, or another doubt; inactive = no such curve, though single readings can be large; an effect the other way counts as inactive or inconclusive. Unless noted, % is scaled to controls: 0 for no effect and ±100 for the full control effect.

SMILES	12-hLO inh	HPGD inh	aGal spleen mod	PNC inhibitor	GLA inh pH 4.5	ALDH1A1 inh
c1cnc(N2CCSCC2)nc1	-5%	-3%	-2%	-91*	2	12%
CCOC(=O)/C(C#N)=C/c1cn(CCC(=O)O)nc1-c1ccc(OC)cc1	·	·	-14%	·	-3	?
CCOC(=O)N/N=C/c1ccc(N2CCOCC2)s1	-3%	-24%	6%	25	-8	?
CCC(C)OC(=O)c1[nH]c2c(c1C)C(=O)CC(c1ccc(N(C)C)cc1)C2 (stereo not given)	-7%	-13%	-7%	-23	-1	3.5µM*
Nn1c(COc2ccccc2)nc2ccccc2c1=O	3%	-12%	-4%	-89*	9	1%
CC(=O)NC(CCCN1C(=O)c2ccccc2C1=O)c1nnn(C)n1 (stereo not given)	0%	-3%	-7%	?	-1	0%
COC(=O)c1ccc(N2C(=O)CC(N(C)CCc3ccc(OC)c(OC)c3)C2=O)cc1 (stereo not given)	0%	-12%	-1%	-119*	-19	3.5µM*
COCCNC(=O)C1(CC(C)C)C=CCN1C(=O)c1ccccc1 (stereo not given)	-1%	-8%	4%	·	-1	5%
CCCCNc1nc(C)nc2c1nc(-c1ccccc1)n2CCCN(C)C	1%	?	-8%	·	9	?
COc1cccc(/C=N/Nc2nc(Nc3ccccc3)nc(-n3nc(C)cc3C)n2)c1O	9%	-14%	-6%	14	-5	6%
CC(C)(C)NC(=O)c1ccc2c(c1)C(=O)N(C1CCCCC1)C2=O	-1%	-2%	-3%	-21	1	2.8µM*
CCCCNC(=O)/C=C1\Sc2ccccc2NC1=O	-3%	18µM*	-3%	35	3	14%
COc1ccc2c(C(=O)CN3CCSCC3)c[nH]c2c1	·	·	0%	·	1	28µM*
CN(C)c1nnc(-c2ccc(Cl)cc2)o1	·	·	23%	·	-5	?
CC(C)C(=O)Nc1ccc(S(=O)(=O)Nc2ccccn2)cc1	·	·	5%	·	0	?
CCN(CC)c1ccc(C=Nc2ccc(C)cc2C)c(O)c1	·	·	1%	·	-11	20µM*
COC(=O)CCCOc1ccc(Cl)cc1Cl	3%	-30%	0%	·	2	13%
O=C(C1CCC(CNc2c(N3CCOCC3)c(=O)c2=O)CC1)N1CCN(c2ccccc2)CC1 (stereo not given)	-2%	-18%	0%	30	7	4%
CC(C)[C@H](NC(=O)c1ccccc1)C(=O)OCC(=O)NCCc1ccc(F)cc1	-2%	-12%	-8%	-134*	1	4%
O=C(Nc1ccc(F)cc1)C(c1ccccc1)N1CCN(S(=O)(=O)c2ccccc2)CC1 (stereo not given)	-2%	-9%	-7%	-12	-11	10µM*
CSc1ccccc1C(=O)NCCSc1ccccc1	1%	16µM*	-9%	-15	-2	-4%
O=C(Nc1ccc2c(c1)OCO2)c1cncc(Br)c1	0%	-12%	-1%	?	6	-2%
Oc1ccc2cc(SSc3ccc4cc(O)ccc4c3)ccc2c1	-4%	-25%	15%	·	·	-44%
COc1cccc(C2C(C(=O)c3cccs3)=C(O)C(=O)N2CCN(C)C)c1OC (stereo not given)	4%	-12%	-12%	?	-8	?
O=C(O)c1ccccc1-c1ccccc1C(=O)NCc1cccc(C(F)(F)F)c1	·	·	5%	·	5	6%
SMILES	12-hLO inh	HPGD inh	aGal spleen mod	PNC inhibitor	GLA inh pH 4.5	ALDH1A1 inh
O=C(NCCOC12CC3CC(CC(C3)C1)C2)c1cccc(Br)c1	-3%	-9%	-10%	-19	-1	7.1µM*
Cc1cccc(NC(=O)C2CCCN2/C=C/C(=O)C(F)(F)F)c1C (stereo not given)	0%	-17%	-3%	?	-2	9%
COCC(=O)n1cc(C(=O)OC)c2ccccc21	0%	-5%	13%	?	5	5%
CCN=c1scc(-c2ccco2)n1/N=C/c1ccc(O)cc1	-14%	?	-9%	?	-9	20µM*
O=C(COC(=O)c1c[nH]c(=O)[nH]c1=O)Nc1ccccc1F	·	·	-2%	·	1	28µM*
N#CNC(=Nc1cccc(F)c1)SCc1ccccc1	3%	-1%	7%	-103*	-10	-1%
O=C(c1ccco1)N1CCN(c2nc(C3CC3)nc3sc4c(c23)CCCC4)CC1	-11%	?	4%	24	-5	22µM*
O=C(COC(=O)CNC(=O)c1ccc(Cl)cc1Cl)Nc1ccc(N2CCOCC2)cc1	·	·	-3%	·	3	?
CC(C)CN(C(=O)CN1CCC(C)CC1)c1c(N)n(CC(C)C)c(=O)[nH]c1=O	·	·	-5%	·	2[21.1 µM]	11%
Cc1ccc(/C=N/n2c(-c3ccncc3)n[nH]c2=S)s1	·	·	-12%	·	-3	·
COc1cc(OC)nc(NC(=O)CS(=O)(=O)c2ccccc2)n1	3%	-3%	?	-119*	-3	-9%
Cc1cccc(NC(=O)Cn2c(=O)n3nc(CCn4nc(C)cc4C)nc3c3ccccc32)c1	0%	-24%	-8%	43	2	14µM*
CCOCCCNC(=O)c1ccc(N2CCCC2)c(NS(=O)(=O)c2ccc(C)cc2)c1	·	·	-16%	·	-1	7.9µM*
Cc1cc(Br)c(OCC(=O)NN)c2c1CCC2	·	·	9%	·	-19	2µM*
Cc1ccc2cc3c(N)[nH]nc3nc2c1	3%	-28%	-1%	21	7	?
Cc1ccc(N2CCCn3c2nc2c3c(=O)n(CCN3CCOCC3)c(=O)n2C)cc1	-4%	-16%	-1%	4	3	0%
CN1CCN(c2ccc([N+](=O)[O-])c(-n3nc(-c4ccccc4)c4ccccc4c3=O)c2)CC1	-4%	-10%	-14%	11	-6	-8%

From PubChem BioAssay
